About 1,400 (4.5%) of roughly 31,000 sequences were called active. Shown is part of a subset that was picked to be rich in actives. Values without a mark were called inactive.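 The calls were made as follows: active = median seed-adjusted z-score above 1 or below -1; inactive = the rest.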

A short description of this assay: Novel Modifiers of Survival Motor Neuron (SMN) Protein: Gene Identification via Genome-wide siRNA Screen.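 Also: luminescence tracks full-length SMN protein made from the SMN2 reporter.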 The note with it: HEK293T SMN2-luciferase reporter, siRNA knockdown, 72 h; actives lie on both sides. The method, boiled down:
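Each of three siRNAs per gene is reverse-transfected (1 pmol) into reporter HEK293T cells whose luciferase output tracks SMN protein level. After 72 h culture, ONE-Glo luminescence is control-normalized, log10-transformed and MAD-standardized; Common Seed Analysis deprioritizes seed-driven hits.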
As for GGCUCAACAUGGACCGGAUTT against BCAT2, the median seed-adjusted z-score was 0.0438.
Then GGAGCGAAAUGUUCAGGUUTT against PSPH, with -0.518; and GCAUGGGUUUUAUUAUAUATT against CCL11, with -0.221.
To GGCUUAAUGUGGUGAUGUUTT against COL7A1 belongs 1.08 (active).
Turning to AGAGCAAGCGGAAAAGGGATT against HAND1, the median seed-adjusted z-score is 0.161.
Turning to CAACUGUUCCUGUAUUGAATT against SLCO4C1, the median seed-adjusted z-score is -0.116.
Then CGUUCGGUCUGACGCAGUATT against LRP5, with -1 (active).
Then GAAUUGACAAUCUCAUAGATT against MCCC2, with -0.0566.
Then GGUCUAGCCUUGAUCAGAATT against SHROOM3, with 0.779; and GGAAGUUCAUGCCUCUGGATT against UBA7, with 2.41 (active); and GGCUUUUAGCCUGAAGAAATT against PRDM5, with -0.463.
For CCAUCGUCAUGGAUCCAGATT against KDR, the median seed-adjusted z-score is 0.0728.
For AAGUGACUCUAGUCGUUUATT against REM2, the median seed-adjusted z-score was 0.109.
Then GCGUGUCAGCUGUUCAUUATT against OSBPL5, with 0.638; and GCUGUAAACAGUCAUCAGATT against ZNF180, with 0.
To ACAGAAUAAUGUACAAGAATT against POLR2K belongs -3.72 (active); to GCACCUUGCAGGAUUGGAATT against PEAR1, 0.071; to AUAUAACUGCUGAUCUAGATT against SPCS3, 0.417.
To AGGGAACAAGUUUACCAAATT against GTF2IRD1 belongs -0.282.
Consider GAAUAGAUUUCAGUAGUAUTT against DDI2, for which the median seed-adjusted z-score is 1.27 (active).
Then GAGAACAUGUUGUUCCGCUTT against SSPO, with 0.397; and CGAGCUACACUGUCCACUUTT against CSGLCA-T, with 0.146.
Then GCUGACCGCUGGGUGAUAATT against TMPRSS6, with 1.29 (active).
With GGCUCUCAGAUUGUUGACATT against GABARAPL2, the median seed-adjusted z-score was 0.528.
To GAAAGAAAUCAACUGAUGATT against FBP1 belongs -0.221; to GAAGGAGUUUGCACAGAAATT against DHDH, 0.522.
Then CCAGCUUGCUUGUGUAUAATT against PPP1R14A, with 0.0124.
Then GCUCAAAUUGUUUUGCGUUTT against AKR1D1, with 0.211.
Consider GGGACAUCCUUUCCGGAAATT against NDUFS3, for which the median seed-adjusted z-score is -0.54.
With AGCUUCUACCGUGUCCUUATT against UCK2, the median seed-adjusted z-score was -1.51 (active).
Regarding GAUGUGAAAUGGAGAAGUATT against KLF5, the median seed-adjusted z-score was -0.338.
With CAACCAUCGAGCAAAUGAATT against MAPK1, the median seed-adjusted z-score was 0.
Take GCGAAUUCAUAAGUCCAUUTT against MTMR9: the median seed-adjusted z-score is 0.133.
Then AGCUUUUGUUGAGAGUUCATT against YY1, with 1.94 (active); and GAGAAAGUGUGAACUUACATT against XRCC2, with 0; and GCAUGUUAUUGAAUUAUCATT against TM9SF2, with 1.09 (active).
For the sequence AGCUCACAAGGAUCCCAAUTT against THPO, the median seed-adjusted z-score is -0.0366.
To GACCUACUCUAGUGACAGATT against TRERF1 belongs -0.0952; to GGAGAUUCACGAGCUGCGATT against EGFL8, 0.365.
To GCAGAGUUUCGUACAAGGATT against KPNA6 belongs -1.54 (active); to GAUGAUAGCCAAACCCUCATT against ZNF626, 0.185.
To CAUACUCAUUCUUGCAAUATT against PHOSPHO2 belongs -0.247; to CCAUCUCCUCUGAAACGUATT against RREB1, -0.414.
GGACUUCAAUAUCGCAGUATT against PLCE1: the median seed-adjusted z-score is 0.597.
Regarding CUACGGCUACGUCUACAUCTT against GPR25, the median seed-adjusted z-score was 0.377.
As for GGAAGAUGUUGACAUAUUUTT against ACAT2, the median seed-adjusted z-score is 1.25 (active).
To GUCAUUUCUUUACCCAAGATT against NUDT5 belongs 0.228; to CGAUAAAGACGGAUUCUAATT against MATK, -0.754.
Then CCAUUACAGAGGGAGUUCATT against NRBP1, with -1.13 (active); and GCUAACCACUUGGAAGAUATT against PRMT7, with 0.204; and CCUCAGAUCUACCCACAGATT against CSF2RB, with -0.454.
For GCUCAACUCUCAUUCGGCATT against ZNF550, the median seed-adjusted z-score was 0.131.
To GAGGCUCAAUGUUACACCATT against ACAT1 belongs -0.848; to GUAUGGACACCAUUAGUAATT against DTX3L, 0.0785.
Then GCAGAGAACUGGUUCCGAATT against ZNF512B, with 0.212; and GGAACCCUUUGAUCAAUUUTT against ADAMTS7, with 0.146; and CAGAGACCCUUGAUAAACUTT against PIK3AP1, with 0.0678.
Then GAAGUAUGAAGAAGAAGUATT against KRT83, with 1.15 (active); and GCUCCUGGAGUUAAGCUUATT against SPINK2, with -0.431; and AGUUUGUCCUGAAGAAUUATT against PTPN23, with -0.0473.
In the case of GAAGGACCCAGAUCUCUUUTT against ADCK1, the median seed-adjusted z-score is -0.177.
With CGAAUUUCCUAGUAAACCATT against TFAP2C, the median seed-adjusted z-score is 1.28 (active).
Regarding ACACCACGCUCAACAUCAATT against ZBED1, the median seed-adjusted z-score was 0.0567.
To GGUGUUUGAUAUUCGAAUUTT against USP40 belongs 0.00437.
To CAACUAUAGUGCUCCCAGUTT against ZFP36L1 belongs -0.933.
On to ACAUCGAGUCAGAUCUUCATT against SLC11A1, for which the median seed-adjusted z-score is -0.516.
In the case of GCACAUAAGGAGGCGAUUATT against WDR33, the median seed-adjusted z-score was 3.27 (active).
Take CCAUCGAGUUCAUCGAUAATT against DUSP8: the median seed-adjusted z-score was -0.0326.
Then GCUAUAAGCCGAUAGUAGATT against 11-Sep, with -0.245; and GCCUCAGUCUUUGCAGUCUTT against CDCP2, with 0.0708.
Consider CCCUGUCAUCUAUGCUCUATT against CNR2, for which the median seed-adjusted z-score was 0.33.
Then GAACUUCAUAGUACAGCGATT against CTNNAL1, with 0.229; and CAUCAUCCAUGGUAGCUUUTT against DUOX1, with -1.09 (active); and CGAGUUUGAUGAAAGAGGATT against NT5E, with 0.199.
To GGAUAGUGAGGAUAAGGAATT against PPP1R15A belongs 0.539; to GAGAUAUACGAGGAGAUUATT against TIGD1, 0.224; to GGAUCGCCCUGUAUGCUGUTT against LRTM2, 0.465.
Then GGACUACGGAGUUCGAGAATT against MGC29506, with 0; and GAGAAACCUUUAUUCGAUATT against GLULD1, with -0.332.
Turning to GUCUGAAUGUCGAAGAGAATT against G3BP1, the median seed-adjusted z-score was -0.593.
For GAUUCACAUCGUCAAGAAATT against ZNF317, the median seed-adjusted z-score is 0.087.
To GGAACAUCGAAAUCGUGUATT against DDX6 belongs 1.12 (active).
To GAUAUUUGCCUAUGCCUUUTT against ZMYND19 belongs 0.369; to CCCAGGAAGUUCUACUACATT against HS6ST1, -0.436.
In the case of CAAGAAAACUGCGAAUAAATT against STX2, the median seed-adjusted z-score was 0.442.
On to AGCCGUGGAUGGUAGAUCUTT against ZNF2, for which the median seed-adjusted z-score was -0.119.
As to CCUUUUUGCUGGACACUGUTT against PLEKHF1, the median seed-adjusted z-score was 0.055.
Regarding CAGUCUUGAUUCCACUGAATT against PCDHA3, the median seed-adjusted z-score was 0.311.
Then UCACAGACGAGGCAUUUAATT against FTCD, with -0.27.
Then CAAGGUCUCCUGUGCUGAATT against MYOG, with -0.0972.
To GGGAGACGGUAGAAUCAGATT against ATP13A4 belongs -1.09 (active).
As for GGAGUUCCAAUGGAAGUUATT against PSMD14, the median seed-adjusted z-score was 0.375.
In the case of GAAGAUAUGCAACAGCCUATT against UNC5B, the median seed-adjusted z-score is -0.0207.
Then CAUUGUGAGCUAUAACGAUTT against CDH10, with 0; and AGAGCGAGCCUUUGCUGAUTT against DAD1, with -0.45; and CUAUAGUGGUUCAUCACAATT against GCNT1, with 0.463.
To CAGUCGGAUCCAGAGCUGATT against GCHFR belongs -0.559; to AGUCUGUUGGUGCACAAAATT against MDM2, 0.258; to GCUGUGAACUGACUCUGCATT against UROD, 1.11 (active).
To GGAUAAUGAGUCGGAAGUATT against CNTN4 belongs -0.407; to GAGCUAUAAUCAGACCUGUTT against ART5, -0.354.
As to AUCUAGACUUCUCUUUAUATT against FHL3, the median seed-adjusted z-score is 0.105.
To GCCUAUAACAUGCAAACUUTT against HOXC5 belongs 0.507.
For the sequence CCAGGAGAAAUAUAAGUCATT against ZNF627, the median seed-adjusted z-score is 0.204.
As for GGAUGUUGUUUAUCGAGGATT against MED21, the median seed-adjusted z-score was -1.3 (active).
Then GCAGAACAACGAGCACAGATT against CTSW, with -0.342.
To CCCGGAUUGUUCCUACUGATT against ALG9 belongs -0.267; to GGAUACUCUUCCUAUUCAATT against OMA1, 0.

Values taken from PubChem BioAssay AID1347426 (Functional Genomics Laboratory (NCATS/FGL), 2020).
